Assay results: PubChem BioAssay
The source made the active and inactive calls.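 Rule for the calls: active = fluorescence ratio normalized to control raised more than 50% in primary screen plus both repeat runs; inactive = the rest.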

tested on: TRPC4 beta (transient receptor potential cation channel C4), mouse; experiment: TRPC4 cation channel opening, retest – cell-based, Fluo4 calcium, HEK293 TRPC4beta/mu-opioid, duplicates, 10 µM, confirmation (AID 2426); settings: Fluo4 calcium fluorescence, at 10 µM

outcome, inactive:
COc1ccc(CN2CCN(Cc3ccccc3F)CC2)c(OC)c1
C/C(N)=C(/C#N)C(=O)COC(=O)CC12CC3CC(CC(C3)C1)C2
CCCCC[n+]1cccc2c3ccccc3ccc21
COc1ccc(OC)c(Nc2cc(-c3ccccc3)nc(N)n2)c1
CCC1CCCCN1Cc1nc2c(c(=O)n(C)c(=O)n2C)n1Cc1ccccc1 (centres undefined)
CCOC(=O)C1CCN(C2CCN(C(=O)c3oc4c(C)c(C)ccc4c3C)CC2)CC1
O=[N+]([O-])c1cccc(-c2nnc(C3CC3)o2)c1
CCOc1c(Cl)cc(CNCC(O)c2ccccc2)cc1OC (centres undefined)
O=C(c1cccc(C(=O)N2CCN(c3ccccc3)CC2)c1)N1CCN(c2ccccc2)CC1
Cc1ccn2c(-c3csc(NCc4ccco4)n3)c(C)nc2c1
COc1ccc(Nc2nc(N)c3ccccc3n2)c(OC)c1
CCc1c(C(=O)N2CCCN(C)CC2)csc1C
COc1ccc(C)cc1N(C(=O)c1snc(C(N)=O)c1N)C(C(=O)NC1CCCC1)c1ccc(F)cc1 (centres undefined)
CC(C)(c1ccccc1)c1ccc(OCCCNCCO)cc1
Cc1ccc(-n2nc(-c3cccs3)cc2C(=O)NCC2CCCO2)c(C)c1 (centres undefined)
CC(C)CCN1CCN(Cc2ccsc2)CC1CCO (centres undefined)
CN(CC1CCCN(CCc2cccc(C(F)(F)F)c2)C1)C(=O)c1cc2ccccc2o1 (centres undefined)
Oc1ccc(CN2CCc3ccccc3C2)c2cccnc12
COc1ccc(C2C(C(C)=O)=C(O)C(=O)N2c2ccc(Br)cc2)cc1 (centres undefined)
